Shown are actives, neighbours in structure and some others; about 1.3% of the full set was active somewhere.
CCHF vOTU inh-1: CCHFV vOTU protease inhibition | inhibition, % at 11.5 µM | AID 651958 | 0.55% of 370,000 active | Pep-AMC fluorescence; also: 0% = vehicle wells with enzyme and 100% = no enzyme wells
3CLpro inhibitor: SARS-CoV 3CLpro protease inhibition; inhibition, % at 6 µM; 0.14% of 290,000 active; recombinant SARS-CoV 3CLpro, quenched FRET peptide cleavage; in the data active = inhibition above about 12%
PrP 5UTR inh: inhibition of PrP 5' UTR reporter expression; inhibition, % (test concentration not listed); cell-based PrP 5' UTR mRNA reporter, plate reader; 0.35% of 340,000 active; in the data active = inhibition above about 52%; also: 0 = median of the neutral control wells
PrPC TRFRET: reduces human prion protein on the cell surface | P04156 | cell surface PrPC, TR-FRET read-out | 0.43% of 370,000 active | inhibition, % at 13.8 µM; in the data active = inhibition above about 24%; also: 0% = median of the test wells and 100% = reference compound wells
CCHF vOTU inh-2: confirmation of CCHF virus vOTU protease inhibitors; shares compounds with CCHF vOTU inh-1; Recombinant CCHFV vOTU, Pep-AMC fluorescence; 17% of 1,900 active; inhibition, % at 11.5 µM; AID 686976
Numbers without * were called inactive; x = not tested or not shown. Rule as the data show it, unless noted: active = inhibition above about 30%; inactive = the rest.

SMILES	CCHF vOTU inh-1	3CLpro inhibitor	PrP 5UTR inh	PrPC TRFRET	CCHF vOTU inh-2
C[C@H]1CCC(=O)N([C@H](COc2ccccc2)Cc2ccccc2)CC1	31*	-2	-29	12	6
Cc1ccc(S(=O)(=O)/N=C2\C=C(NS(=O)(=O)c3ccccc3)C(=O)c3ccccc32)cc1	51*	x	1	-2	29
CC(CCc1ccccc1)NC(=O)c1ccccc1C(=O)O (stereo unspecified)	14	-1	-27	-1	x
Cc1ccc(-n2c(SCCN)nnc2-c2cccc(C)c2)cc1	7	-2	-29	-2	x
Cc1cccc(NC2=C/C(=N/S(=O)(=O)c3cccs3)c3ccccc3C2=O)c1	27	5	-65	0	x
O=C(NC1CCCCC1)C(c1ccccc1F)n1c(=O)c(-c2ccco2)nc2ccccc21 (stereo unspecified)	12	x	x	4	x
Cc1cc(=O)[nH]c(N/N=C/C=C/c2ccccc2)n1	35*	0	-2	-1	-3
CCN(CC)S(=O)(=O)c1ccc(/C(O)=C(\C#N)c2nc3ccccc3n2C)cc1	-7	0	-34	-3	x
COC(CNC(=O)c1ccc2c3c(onc13)-c1ccccc1C2=O)OC	78*	5	-82	-57	48*
CCCCCCCCN1C(=O)[C@H](CC(=O)NCc2ccccc2)C[C@@]2(C(=O)OC)CCCCC=C12	40*	x	x	12	31*
CCOc1cccc(CN2CCN(c3cccc(C(F)(F)F)c3)CC2)c1O	-8	3	-10	-6	x
COc1cnc(-c2ccccn2)nc1Oc1ccccc1	-3	5	-1	-3	x
O=C(O)c1cccc(NC2=C(n3nnc4ccccc43)C(=O)c3ccccc3C2=O)c1	79*	5	-36	-46	85*
Cc1cc(C(=O)N2CCCC(C(=O)c3cccc(C(F)(F)F)c3)C2)nc(C)n1 (stereo unspecified)	0	3	-19	-4	x
CN[C@H]1CCc2cc(OC)c(OC)c(OC)c2-c2ccc(N(C)CC(OC)OC)c(=O)cc21	18	-1	x	-14	x
COC(=O)Nc1ccc(S(=O)(=O)N2CCC(C(=O)N3CCC(C)CC3)CC2)cc1	42*	3	-13	8	-19
Nc1c(N(Cc2ccco2)C(=O)COc2ccc(Cl)cc2)c(=O)[nH]c(=O)n1Cc1ccccc1	16	x	-1	0	x
NS(=O)(=O)c1ccc(NC2=CC(=O)C(=O)c3ccccc32)cc1	100*	7	-40	-22	102*
CCCCn1c(NS(=O)(=O)c2ccccc2)c(S(=O)(=O)c2ccc(C)cc2)c2nc3ccccc3nc21	108*	-2	-14	-9	51*
Cc1ccc(NC2=C(N3CCOCC3)C(=O)c3ccccc3C2=O)cc1	108*	5	12	-15	101*
Nc1ccn([C@@H]2O[C@H](CO)[C@@H](O)[C@@H]2O)c(=O)n1	0	-4	32	-1	x
CC(C)(C)c1cc[n+](C2=C([O-])c3ccccc3C(=O)/C2=N\S(=O)(=O)c2cccs2)cc1	77*	-4	x	-54	70*
CC(C)C(NS(=O)(=O)c1cccc2nsnc12)C(=O)NC1CCCCC1 (stereo unspecified)	0	6	5	-22	x
COc1ccc(C(=O)NCCS(=O)(=O)N2CCCC2)cc1	46*	x	-23	-6	-23
Cn1c(=O)c2nc(-c3ccccc3)c(-c3ccccc3)nc2n(C)c1=O	-5	x	-16	1	x
SMILES	CCHF vOTU inh-1	3CLpro inhibitor	PrP 5UTR inh	PrPC TRFRET	CCHF vOTU inh-2
COc1cc(C(c2c(C)[nH][nH]c2=O)c2c(C)[nH][nH]c2=O)cc(OC)c1OC	-3	3	-20	-2	x
O=C(NC1CCCCC1)N1Cc2cc(-c3ccccc3)ccc2-n2nncc2C1	2	x	x	4	x
COC(=O)[C@@]12C[C@@H](CC(=O)NCc3ccc(C)o3)C(=O)N(CCc3ccc(OC)c(OC)c3)C1=CCC(C)(C)C2	36*	x	x	-2	-4
Cc1cc(=O)[nH]c(/N=C(/NC(=O)c2ccccc2)Nc2ccc3c(c2)OCCO3)n1	x	1	x	x	x
[O-][n+]1cccc2cccc(O)c21	0	x	-8	-8	x
CN(C)c1ccc(N/C=C/C(=O)c2ccco2)cc1	68*	4	-23	-16	-2
C=CCNc1nc(-c2ccccn2)nnc1-c1ccccc1	15	-1	-53	21	x
CCN(CC)c1ccc(N=Cc2c(O)n(-c3ccccc3)c(=O)[nH]c2=O)cc1	30*	-1	-11	-1	-20
O=C(Cc1ccc(Cl)cc1)NCC(=O)N1CCN(Cc2ccccc2)CC1	-3	0	-25	4	x
CC(=O)N(C)C1=C(N2CCOCC2)C(=O)c2ccccc2C1=O	x	3	-6	x	x
COc1cc2nc(SCC(N)=O)n(CCC3=CCCCC3)c(=O)c2cc1OC	1	0	-13	-5	x
Cc1cccc(COC[C@H](CC(C)C)N2CCN(C(=O)c3ccc(C(C)(C)C)cc3)CCC2=O)c1	30*	x	x	8	0
CCCCCCCCCC(=O)N[C@@H]1c2cc(OC)c(OC)cc2C[C@H]1O	31*	x	-22	-4	-1
O=[N+]([O-])c1cc(Br)c2c(c1)CCN2	30*	x	x	-6	1
CC(=O)Nc1cccc(NC(=O)CSc2ncc(-c3ccc(Cl)cc3)n2Cc2ccco2)c1	6	2	-17	7	x
Cc1oc2c(c1C(=O)NCCCC(=O)O)CCCC2	-5	1	-21	6	x
CC(C)(C)N(Cc1ccccc1)C(=O)COC(=O)[C@@H]1CCCN1C(=O)c1cccs1	-2	x	-14	-4	x
O=C(O)CSc1cc(NS(=O)(=O)c2ccc(Cl)cc2)c2ccccc2c1O	104*	9	-37	-16	95*
Cc1cccc2c(=O)c(-c3ccc(Cl)cc3)c(NC(=O)c3ccco3)oc12	30*	4	-17	-5	-6
Cc1ccc(NC2=CC(=O)C(=O)c3ccccc32)cc1	93*	1	-5	-15	70*
FC(F)(F)c1cc(CO[C@@H]2CCCN[C@@H]2c2ccccc2)cc(C(F)(F)F)c1	33*	x	-14	-11	-3
N#C/C(=C\c1ccc[nH]1)C(=O)Nc1ccccc1F	15	1	-87	-22	x
O=C(O)c1cccc(Nc2ccncc2[N+](=O)[O-])c1	30*	2	-22	-28	-11
CN(C)c1cccc2c(S(=O)(=O)Nc3ccccn3)cccc12	38*	4	-7	-9	-5
COCCCNC(=O)c1cccc(S(=O)(=O)N2CC3(C)CC2CC(C)(C)C3)c1 (stereo unspecified)	2	x	-18	0	x
C[n+]1cccc2cccc([O-])c21	58*	8	-81	-7	96*
O=C(CSc1nnc(-c2ccccc2)n1Cc1ccco1)Nc1ccc(OCc2ccccc2)cc1	32*	x	x	12	-6
CC(OC(=O)[C@H](C)N=C1NS(=O)(=O)c2ccccc21)C(=O)Nc1ccc(F)c(F)c1F (stereo partly specified)	-4	x	x	10	x
O=c1sc2ccccc2n1CCCOc1ccccc1	10	-4	-90	-3	x
